This is part of a sample that, as a whole, favours compounds with a hit. Of some 83,000 tested, about 20% had one in any assay.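 Results are percent growth after 48 hours of single-concentration exposure. 100 means growth as in untreated cells, lower positive values show inhibition; negative values down to -100 show cell death.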 The source made the active and inactive calls. Rule for the calls: active = growth percent below 10; inactive = the rest.
How the values were obtained:
Assay in all cases: NCI-60 one-dose screen, 48 h (100 = growth as untreated, 0 = no growth, -100 = all killed)
Conditions in all cases: 10 µM unless noted
HCT-15 colon = test system: HCT-15 colon
HT29 colon = test system: HT29 colon
SNB-75 CNS = test system: SNB-75 CNS
SNB-19 CNS = test system: SNB-19 CNS
U251 CNS = test system: U251 CNS
PC-3 prostate = test system: PC-3 prostate
SK-MEL-5 melanoma = test system: SK-MEL-5 melanoma
UACC-62 melanoma = test system: UACC-62 melanoma
LOX IMVI melanoma = test system: LOX IMVI melanoma
SK-MEL-28 melanoma = test system: SK-MEL-28 melanoma
SK-MEL-2 melanoma = test system: SK-MEL-2 melanoma
EKVX NSCLC = test system: EKVX NSCLC
SN12C renal = test system: SN12C renal
UO-31 renal = test system: UO-31 renal
TK-10 renal = test system: TK-10 renal
ACHN renal = test system: ACHN renal
CAKI-1 renal = test system: CAKI-1 renal
A498 renal = test system: A498 renal
CCRF-CEM leukemia = test system: CCRF-CEM leukemia
MOLT-4 leukemia = test system: MOLT-4 leukemia

Measured: growth

O=C(c1ccc(Cl)cc1)C1[C@H](c2ccccc2Cl)[C@@H](c2ccccc2)NC12C(=O)Nc1ccc(Cl)cc12 (stereo not given in full)
active: HCT-15 colon -81% | HT29 colon -81.6% | SNB-75 CNS -16.4% | SNB-19 CNS -28.4% | U251 CNS -73.3% | PC-3 prostate -24.8% | SK-MEL-5 melanoma -98.1% | UACC-62 melanoma -59.9% | LOX IMVI melanoma -100% | SK-MEL-28 melanoma -80.1% | SK-MEL-2 melanoma -87.1% | EKVX NSCLC -23.5% | SN12C renal -90.4% | UO-31 renal -51.2% | TK-10 renal -0.422% | ACHN renal -26.1% | CAKI-1 renal -20.2% | A498 renal -40.7% | CCRF-CEM leukemia -6.99% | MOLT-4 leukemia -29.4%

CS(=O)(=O)Nc1cc(-c2ccc3ncnc(N4CCc5cc(F)c(Cl)cc54)c3c2)cnc1Cl
active: HCT-15 colon 7.55% | SNB-75 CNS -17.7% | SK-MEL-5 melanoma -72.8% | UACC-62 melanoma -43.2% | LOX IMVI melanoma -29.2% | SK-MEL-28 melanoma -0.47% | SK-MEL-2 melanoma -31.6% | EKVX NSCLC -23% | UO-31 renal 5.68% | TK-10 renal -1.98% | ACHN renal 9.43% | CAKI-1 renal -8.1% | A498 renal -36.5% | MOLT-4 leukemia -47.4%
inactive: HT29 colon 19.7% | SNB-19 CNS 27% | U251 CNS 17.8% | PC-3 prostate 12.9% | SN12C renal 19.3% | CCRF-CEM leukemia 16.7%

COC(=O)c1cccc(Oc2ccc(NC(=O)Nc3cc(C(F)(F)F)ccc3F)cc2)c1
inactive: HCT-15 colon 62% | HT29 colon 62.9% | SNB-19 CNS 10.7% | U251 CNS 40.4% | PC-3 prostate 69.9% | SK-MEL-5 melanoma 94.5% | UACC-62 melanoma 69.6% | LOX IMVI melanoma 79.5% | SK-MEL-28 melanoma 88.7% | SK-MEL-2 melanoma 73.1% | EKVX NSCLC 60.9% | SN12C renal 75.7% | UO-31 renal 73.9% | TK-10 renal 88.5% | ACHN renal 56.4% | CAKI-1 renal 62.4% | A498 renal 94.9% | CCRF-CEM leukemia 65% | MOLT-4 leukemia 64.7%
active: SNB-75 CNS -34.1%

Nc1cc(-c2c[nH]c3ccc(Cl)cc23)nc2cc(-c3c[nH]c4ccccc34)nn12
active: HCT-15 colon -87.1% | HT29 colon -59.7% | SNB-19 CNS -59.5% | U251 CNS -74.4% | PC-3 prostate -12% | SK-MEL-5 melanoma -87% | UACC-62 melanoma -82.7% | LOX IMVI melanoma -94.6% | SK-MEL-28 melanoma -66.9% | SK-MEL-2 melanoma -45.8% | EKVX NSCLC -23.7% | SN12C renal 6.54% | UO-31 renal -4.79% | TK-10 renal -7.78% | ACHN renal 0.126% | CAKI-1 renal -19.1% | A498 renal -14% | CCRF-CEM leukemia -16.6% | MOLT-4 leukemia -27.4%
inactive: SNB-75 CNS 19.4%

CCCCNC(=S)Nc1ccc(OCc2nc3ccc(Cl)cc3[nH]2)cc1
inactive: HCT-15 colon 14.5% | HT29 colon 28.4% | SNB-75 CNS 26.4% | SNB-19 CNS 53% | U251 CNS 23.7% | PC-3 prostate 35.4% | SK-MEL-5 melanoma 42.5% | UACC-62 melanoma 29.9% | SK-MEL-28 melanoma 45.5% | EKVX NSCLC 28.9% | SN12C renal 19.2% | TK-10 renal 36.6% | CAKI-1 renal 21.6%
active: LOX IMVI melanoma -29.8% | SK-MEL-2 melanoma 7.47% | UO-31 renal 5.99% | ACHN renal 5.02% | CCRF-CEM leukemia 7.96% | MOLT-4 leukemia 9.85%

CCCn1c(NC(=O)c2cccc(C(N)=O)c2)nc2ccc(CN3CCCCC3)cc21
inactive: HCT-15 colon 67.1% | HT29 colon 91% | SNB-75 CNS 128% | SNB-19 CNS 111% | U251 CNS 106% | PC-3 prostate 63.2% | SK-MEL-5 melanoma 102% | UACC-62 melanoma 113% | LOX IMVI melanoma 93.4% | SK-MEL-28 melanoma 106% | SK-MEL-2 melanoma 105% | EKVX NSCLC 103% | SN12C renal 88% | UO-31 renal 65.3% | TK-10 renal 99.3% | ACHN renal 60.3% | CAKI-1 renal 50.2% | A498 renal 159% | CCRF-CEM leukemia 96.4% | MOLT-4 leukemia 98.9%

CNc1nc2ccccc2n2c(-c3ccc(O)c(O)c3)cnc12
active: HCT-15 colon 5.19% | HT29 colon 2.27% | SNB-75 CNS -15.5% | U251 CNS 6.12% | SK-MEL-5 melanoma -23.6% | UACC-62 melanoma 4.77% | LOX IMVI melanoma 5.44% | SK-MEL-2 melanoma 3.66% | SN12C renal 4.03% | UO-31 renal 1.12% | ACHN renal 6.64% | CAKI-1 renal 3.52%
inactive: SNB-19 CNS 27.5% | PC-3 prostate 31.7% | SK-MEL-28 melanoma 23.3% | EKVX NSCLC 16.3% | TK-10 renal 62.8% | CCRF-CEM leukemia 14.9% | MOLT-4 leukemia 11%

O=S(=O)(c1nc(-c2ccc(Br)cc2)oc1-c1ccc(Cl)cc1)N1CCCC(O)C1 (stereo not given)
inactive: HCT-15 colon 42.6% | HT29 colon 11.2% | SNB-75 CNS 94.6% | SNB-19 CNS 62% | U251 CNS 64.8% | PC-3 prostate 28.2% | SK-MEL-5 melanoma 82.6% | UACC-62 melanoma 53.8% | SK-MEL-28 melanoma 79.4% | SK-MEL-2 melanoma 65.2% | EKVX NSCLC 50% | UO-31 renal 37.4% | TK-10 renal 102% | ACHN renal 53.8% | CAKI-1 renal 71.1% | A498 renal 83.3% | CCRF-CEM leukemia 48.1%
active: LOX IMVI melanoma 4.05% | SN12C renal -59.5% | MOLT-4 leukemia 6.98%

CCCCCCCCc1ccc(C(=O)Nc2ccc(C)cc2C(=O)O)cc1
inactive: HCT-15 colon 53.2% | HT29 colon 109% | SNB-75 CNS 106% | SNB-19 CNS 67.5% | U251 CNS 75.4% | PC-3 prostate 66.6% | SK-MEL-5 melanoma 87.1% | UACC-62 melanoma 87.8% | LOX IMVI melanoma 89.9% | SK-MEL-28 melanoma 108% | SK-MEL-2 melanoma 94.8% | EKVX NSCLC 77.5% | SN12C renal 89.5% | UO-31 renal 76.3% | TK-10 renal 103% | ACHN renal 69.4% | CAKI-1 renal 85.4% | CCRF-CEM leukemia 53.9% | MOLT-4 leukemia 75.3%

Fc1ccc(F)c(CNc2nc(SCCN3CCOCC3)nc3c2cnn3CC(Cl)c2ccc(Br)cc2)c1 (stereo not given)
inactive: SNB-75 CNS 56.3% | SNB-19 CNS 42.2% | U251 CNS 26.7% | PC-3 prostate 25.2% | SK-MEL-28 melanoma 32.3% | EKVX NSCLC 45.1% | SN12C renal 28.9% | TK-10 renal 44.8% | ACHN renal 10.6% | CAKI-1 renal 26.7% | A498 renal 64.8% | CCRF-CEM leukemia 11.1%
active: HCT-15 colon -17.6% | HT29 colon -49.7% | SK-MEL-5 melanoma -12.9% | UACC-62 melanoma -1.48% | LOX IMVI melanoma -7.7% | SK-MEL-2 melanoma 5.82% | UO-31 renal 9.3% | MOLT-4 leukemia -22.6%

COc1ccc2[nH]c(=O)c(CSc3ccccc3Nc3nccc(-c4ccc(C(F)(F)F)cc4)n3)cc2c1
active: HT29 colon 4.71% | SNB-75 CNS -5.5% | PC-3 prostate 3.44% | LOX IMVI melanoma 7.62% | SN12C renal -30.8% | ACHN renal -29.4% | CAKI-1 renal -6.85% | CCRF-CEM leukemia 7.12% | MOLT-4 leukemia -8.19%
inactive: HCT-15 colon 12.9% | SNB-19 CNS 33.7% | U251 CNS 22.5% | SK-MEL-5 melanoma 48.8% | UACC-62 melanoma 47.9% | SK-MEL-28 melanoma 51.4% | SK-MEL-2 melanoma 41.9% | EKVX NSCLC 54.3% | UO-31 renal 26.9% | TK-10 renal 97.1% | A498 renal 39.9%

FC(F)(F)c1cc2c(Cl)ncnc2n1CCN1CCCCC1
inactive: HT29 colon 56.2% | SNB-75 CNS 13.6% | U251 CNS 81.8% | PC-3 prostate 55.8% | SK-MEL-5 melanoma 83.2% | UACC-62 melanoma 50.8% | SK-MEL-28 melanoma 52.5% | EKVX NSCLC 72% | SN12C renal 59.7% | TK-10 renal 105% | CAKI-1 renal 21.3%
active: HCT-15 colon -30.7% | SNB-19 CNS -35.3% | LOX IMVI melanoma -88.8% | SK-MEL-2 melanoma -16% | UO-31 renal -96.3% | ACHN renal -22.5% | CCRF-CEM leukemia 4.18% | MOLT-4 leukemia -14.3%

CCCCN1C(=O)/C(=C\C(=O)c2cc3ccccc3oc2=O)c2ccccc21
inactive: HT29 colon 71.2% | SNB-75 CNS 61.6% | SNB-19 CNS 91.3% | U251 CNS 88.2% | PC-3 prostate 83.3% | SK-MEL-5 melanoma 84.5% | UACC-62 melanoma 65.8% | LOX IMVI melanoma 57% | SK-MEL-28 melanoma 52.2% | SK-MEL-2 melanoma 79.8% | EKVX NSCLC 84.5% | SN12C renal 56.2% | UO-31 renal 32.1% | TK-10 renal 57.7% | CAKI-1 renal 70.8% | CCRF-CEM leukemia 25.5%
active: HCT-15 colon 2.32% | ACHN renal 0.901% | MOLT-4 leukemia 3.77%

O=C(NC(=S)N1CCN(c2ncnc3c2cnn3-c2ccccc2)CC1)c1ccc(Br)cc1
active: SNB-75 CNS 7.89%
inactive: HCT-15 colon 58.3% | HT29 colon 86.4% | SNB-19 CNS 46.6% | U251 CNS 56.5% | PC-3 prostate 64.8% | SK-MEL-5 melanoma 75% | UACC-62 melanoma 60.6% | LOX IMVI melanoma 41.1% | SK-MEL-28 melanoma 77.1% | SK-MEL-2 melanoma 87.4% | EKVX NSCLC 76.4% | SN12C renal 48.4% | UO-31 renal 70.7% | TK-10 renal 127% | ACHN renal 69.2% | CAKI-1 renal 47.8% | A498 renal 104% | CCRF-CEM leukemia 81.2% | MOLT-4 leukemia 81.5%

COC(=O)c1cc(C(=O)C(C)(C)C)n2c3ccccc3c3ccccc3c12
inactive: HCT-15 colon 65.6% | HT29 colon 99.4% | SNB-75 CNS 84.1% | SNB-19 CNS 109% | U251 CNS 97% | PC-3 prostate 59.2% | SK-MEL-5 melanoma 88.6% | UACC-62 melanoma 66.7% | LOX IMVI melanoma 91.1% | SK-MEL-28 melanoma 99.2% | SK-MEL-2 melanoma 93.3% | EKVX NSCLC 101% | SN12C renal 95.5% | UO-31 renal 84.7% | TK-10 renal 121% | ACHN renal 89.7% | CAKI-1 renal 60.7% | A498 renal 156% | CCRF-CEM leukemia 75.8% | MOLT-4 leukemia 67.1%

Reference: PubChem BioAssay (NCI)
